Among all 96,000 compounds or so, about 19,000 (20%) were called active. These entries were drawn from the full list. A number with no mark means an inactive call.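 The calls were made as follows: active = blocking of liver enzyme CYP2C9 beyond about 50% at 5 µM (limit read from the data); inactive = the rest.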
The compounds below were run against Cytochrome P450 2C9 (Homo sapiens) (UniProt P11712) (assay: blockers of cytochrome P450 2C9 activity – biochemical, luminescence, ADME assay, primary screen (AID 777)). Details: CYP2C9 Supersomes, luciferin-H conversion, at 5 µM, stronger effect = higher value.
Sequence of Cytochrome P450 2C9 (Homo sapiens) (P11712 whole entry, looked up): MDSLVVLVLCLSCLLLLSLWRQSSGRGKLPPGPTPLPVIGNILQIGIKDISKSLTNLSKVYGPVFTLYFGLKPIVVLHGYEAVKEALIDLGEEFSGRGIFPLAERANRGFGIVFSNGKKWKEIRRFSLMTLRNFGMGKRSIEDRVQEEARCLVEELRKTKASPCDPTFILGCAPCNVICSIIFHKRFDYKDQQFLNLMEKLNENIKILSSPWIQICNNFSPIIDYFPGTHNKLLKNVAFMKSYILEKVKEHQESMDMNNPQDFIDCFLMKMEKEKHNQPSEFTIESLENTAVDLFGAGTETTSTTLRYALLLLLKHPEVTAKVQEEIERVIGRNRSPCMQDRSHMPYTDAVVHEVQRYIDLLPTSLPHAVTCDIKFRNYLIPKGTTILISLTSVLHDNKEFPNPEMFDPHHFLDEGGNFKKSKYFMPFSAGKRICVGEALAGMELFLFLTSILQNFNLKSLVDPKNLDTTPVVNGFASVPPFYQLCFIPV
In the case of O/N=C1\CC2(Cc3nonc31)OCCO2, the inhibition is reported as 4%.
With COc1ccc(-c2cc(C(F)(F)F)n3nc(C(=O)N4CCOCC4)c(Cl)c3n2)cc1 the inhibition was 0.7%.
NC(CSC12CC3CC(CC(C3)C1)C2)C(=O)O (stereo not given) gave an inhibition of 9.2%.
CCOC(=O)C1CCN(C(=O)Cc2c(C(=O)O)[nH]c3ccccc23)CC1 showed an inhibition of 5.4%.
COCCn1c(C)cc(C(=O)CSc2ncnc3sc4c(c23)CCC4)c1C gave an inhibition of -41.7%.
N#CC1=C(N)Oc2n[nH]c(CSc3ccccc3)c2C12C(=O)Nc1ccccc12 (stereo not given) gave an inhibition of 24.3%.
Compound COC(=O)c1ccc(NC(=O)CSc2nnc(CNc3ccc(OC)cc3)n2C)cc1 has an inhibition of 34%.
Compound CCOC(=O)N1CCN(C(=O)CSc2nnc(-c3c[nH]c4ccccc34)n2CCOC)CC1 has an inhibition of 14.7%.
Work on COc1ccccc1C(=O)C(O)c1ccccc1OC (stereo not given) yielded an inhibition of -2.8%.
CCOC(=O)C1CCCN(C(=O)c2cncc(Br)c2)C1 (stereo not given) showed an inhibition of 33.3%.
Work on Cc1nnc(SCC(=O)N/N=C/c2cn(-c3ccccc3)nc2-c2ccc(F)cc2)n1-c1ccccc1 yielded an inhibition of 29.6%.
For CC(C)OCCCNc1nc2c(c(=O)n(Cc3ccccc3F)c(=O)n2C)n1C, the inhibition was 22.3%.
For CCOC(=O)c1sc(NC(=O)c2cc(S(=O)(=O)N3CCOCC3)ccc2C)nc1C, the inhibition was 71% (active).
With COCC(=O)Nc1nnc(COc2ccccc2)s1 the inhibition was -2.1%.
Work on O=c1c2ccccc2nc2n1C(CSc1ccc(Cl)cc1)CN2 (stereo not given) yielded an inhibition of -1.6%.
Work on C=CCSc1nc(Cc2ccc(Cl)cc2)nc2ccccc12 yielded an inhibition of 2.7%.
CCc1nnc(NC(=O)c2nc3nccc(C)n3n2)s1 showed an inhibition of 1.9%.
For CCn1c(SCC(=O)Nc2ccc3c(c2)OCCO3)nc2c(c1=O)SC(C)C2 (stereo not given), the inhibition was 92.9% (active).
In the case of O=C(CCCn1c(SCC(=O)c2ccccc2)nc2ccccc2c1=O)NCC1CCCO1 (stereo not given), the inhibition is reported as 91.9% (active).
Cc1ccnc(NC(=O)c2ccc(NC(=O)c3ccco3)cc2)c1 was tested, and the inhibition was -0.6%.
In the case of OCCN(Cc1ccccc1)Cc1ccc(Cl)cc1, the inhibition is reported as 87.6% (active).
Compound CS(=O)(=O)N(CC(=O)Nc1ccc(F)cc1F)c1cccc([N+](=O)[O-])c1 has an inhibition of 13.3%.
In the case of COC(=O)COc1ccc(S(=O)(=O)N2CCOCC2)cc1, the inhibition is reported as -8.2%.
Cn1c(=NC(=O)c2ccco2)sc2cccc(F)c21 gave an inhibition of 1%.
With Cc1noc(C)c1CSc1nc2cc(S(=O)(=O)N3CCOCC3)ccc2o1 the inhibition was 54% (active).
For CCCc1cc(=O)[nH]c(SCC(=O)c2cc(C)n(CCC)c2C)n1, the inhibition was 5.3%.
With Cc1cc(C)c2c3c(sc2n1)C(c1ccccc1)C(C#N)=C(N)O3 (stereo not given) the inhibition was 11%.
With Nc1nonc1C(=O)NCCc1ccccc1 the inhibition was -8.7%.
Compound COC(=O)C(C(=O)Nc1cccc(C)n1)C1CCCCCC1 (stereo not given) has an inhibition of 33.3%.
COc1ccc(Nc2oc(-c3ccccc3Cl)nc2C#N)cc1 showed an inhibition of 47%.
With CCCCN(CC)CCNC(=O)c1[nH]c(C)c(C(C)=O)c1C the inhibition was -14.6%.
O=C1Nc2cc(Cl)c(Cl)cc2N(O)N1c1cc(Cl)cc(Cl)c1 was tested, and the inhibition was 89.3% (active).
For CSc1nnc(CNC(=O)c2ccccc2)n1-c1ccc(F)cc1, the inhibition was -3.4%.
In the case of COc1ccc(O)c(C(=O)c2cnc3onc(C(C)C)c3c2)c1, the inhibition is reported as 96.6% (active).
Compound CCc1nnc(NC(=O)CCC(=O)NCc2ccccc2OC)s1 has an inhibition of -14.5%.
For Cc1ccc(NC(=O)C(C)c2cccc(C(=O)c3ccccc3)c2)cc1 (stereo not given), the inhibition was 57.9% (active).
Cn1c(=O)n(CCc2ccccc2)c(=O)c2c1nc1n2CCCN1c1ccccc1 gave an inhibition of 14.3%.
With Cc1ccc(Oc2ccc3c(c2)C(=O)N(c2cccc4cccnc24)C3=O)cc1 the inhibition was -11.5%.
Cc1ccc(C)c(NC(=O)CSc2nnc(Cc3cccn3C)n2-c2ccc(F)cc2)c1 was tested, and the inhibition was 19.9%.
O=C(CCn1c(SCC(=O)c2ccccc2)nc2ccccc2c1=O)NCc1ccc(F)cc1 was tested, and the inhibition was 91.5% (active).
O=C1CSC(c2ccc(Cl)cc2)N1 (stereo not given) gave an inhibition of -1%.
CCN1CCN(C(c2cccnc2)c2cc(Cl)c3cccnc3c2O)CC1 (stereo not given) showed an inhibition of 29.8%.
Work on COc1ccc(Cl)cc1C(=O)NCc1cn(C)nc1C yielded an inhibition of 1.3%.
Compound CCNC(=O)CN(c1ccc(C)cc1)S(=O)(=O)c1ccc(SC)cc1 has an inhibition of 26.9%.
With Cc1cc(O)cc(O)c1C(=O)Cc1cnn(-c2ccccc2)c1 the inhibition was 63.4% (active).
In the case of Cc1nnc(SCC(=O)N2CCc3ccccc3C2)s1, the inhibition is reported as 0%.
Work on Cc1c(C)c2cc3c4c(oc3c(C)c2oc1=O)CCCC4 yielded an inhibition of 9.6%.
COc1cc(C(=O)Nc2oc(-c3ccccc3)c(-c3ccccc3)c2C#N)cc(OC)c1OC was tested, and the inhibition was 43.6%.
CCN(CC)c1ccc(C(=O)OCC(=O)c2ccco2)cc1 gave an inhibition of -26.4%.
CCOc1ccccc1NC(=O)c1cc(S(=O)(=O)N2CCC3(CC2)OCCO3)ccc1F was tested, and the inhibition was 6.8%.
CCOC(=O)c1c(C)c(C(=O)NCCc2ccc(S(N)(=O)=O)cc2)c(C)n1CC showed an inhibition of 16.4%.
CCC(c1nnnn1Cc1ccco1)N(CCc1ccccc1)Cc1cc2cccc(C)c2[nH]c1=O (stereo not given) showed an inhibition of 29%.
Work on COc1ccc(C(=O)NCCc2ccc(S(N)(=O)=O)cc2)cc1OC yielded an inhibition of -6.7%.
Compound O=C(NCc1cccs1)c1ccc2c(c1)ncn2C1CCCC1 has an inhibition of 25.4%.
Cc1ccccc1NC(=O)C(C)c1ccc(-c2ccccc2)c(F)c1 (stereo not given) was tested, and the inhibition was 67.2% (active).
Cc1ccc(C2CC(c3cccc(Br)c3)n3nc(N)nc3N2)cc1 (stereo not given) gave an inhibition of 5.1%.
CCOc1ccc2cc(C#N)c(SCC(=O)OC)nc2c1 showed an inhibition of 21.4%.
In the case of Cc1cccc(OCc2nnc(SCc3nc4cc(C(F)(F)F)ccc4c(=O)[nH]3)o2)c1, the inhibition is reported as 33%.
Work on Cc1ccc(S(=O)(=O)Nc2nc(C)cc(-n3nc(C)cc3C)n2)cc1 yielded an inhibition of 29.1%.
Work on CN(Cc1ccccc1)C(=O)CCNC(=O)Cn1cnc2ccccc2c1=O yielded an inhibition of 24.9%.
With COc1cc(C(=S)N2CCOCC2)cc(OC)c1OC(=O)c1cc([N+](=O)[O-])c(C)c([N+](=O)[O-])c1 the inhibition was 5.7%.
O=C(NCc1cn2ccsc2n1)Nc1ccc(Cl)cc1 was tested, and the inhibition was 13.6%.
Work on Cc1nc2ccccc2c2oc(C(=O)NCCCN3CCC(C)CC3)cc12 yielded an inhibition of 7.6%.
With CCCc1[nH]nc2c1C(c1c(C)nn(-c3ccccc3)c1Cl)C(C#N)=C(N)O2 (stereo not given) the inhibition was 52.8% (active).
With O=C(Nc1ccccc1)O/N=C1\CCCCC1c1ccc([N+](=O)[O-])cc1[N+](=O)[O-] (stereo not given) the inhibition was 63.3% (active).
For COc1ccccc1CNC(=O)C1CCN(c2nc3ccccc3o2)CC1, the inhibition was -3.9%.
CC(C)Cc1nc(N2CCOCC2)c(C#N)c2c1CCC2 gave an inhibition of 39.5%.
Compound CC(C)C(NC(=O)c1ccc(Cl)cc1)C(=O)O (stereo not given) has an inhibition of -5.3%.
With COc1cccc(-c2nnc(N(C)C(=O)c3ccno3)s2)c1 the inhibition was 2.4%.
In the case of COC(=O)COc1ccc(S(=O)(=O)Nc2ccc(NC(C)=O)cc2)cc1, the inhibition is reported as 61.2% (active).
NC(=O)C1CC=CCC1C(=O)OCC(Cl)=C(Cl)Cl (stereo not given) was tested, and the inhibition was 2.9%.
With O=C(Nc1ccc(S(=O)(=O)N2CCc3ccccc3C2)cc1)c1ccccc1 the inhibition was 1.2%.
Work on Cc1nc(-c2ccccc2)sc1C(=O)/C=C/c1ccccc1 yielded an inhibition of 15.9%.
With CC1CCCCN1S(=O)(=O)c1ccc(C(=O)Nc2nnc(-c3cccs3)o2)cc1 (stereo not given) the inhibition was 7.8%.
Compound Cc1cc(C)nc(N2C(=O)CC(Cc3ccccc3)C2=O)n1 (stereo not given) has an inhibition of -14%.
With COC(=O)C1=C(Nc2ccc(OC)cc2)C=C(C)C(C(=O)OC)C1c1ccc(C)cc1 (stereo not given) the inhibition was 51.9% (active).
In the case of O=C(CCCCCn1c(=O)[nH]c2ccccc2c1=O)NCCc1c[nH]c2ccccc12, the inhibition is reported as 63.8% (active).
In the case of O=C(NCCSc1ccccc1)c1ccco1, the inhibition is reported as -18.4%.
CCOC(=O)CSc1nnc(CNC(=O)c2cccs2)n1-c1ccccc1 gave an inhibition of -10.4%.
CCN(c1ccc2c(c1)OCO2)S(=O)(=O)c1cc(Br)cc2c1N(C(=O)C1CC1)CC2 showed an inhibition of 33.6%.
CCN(CC)C(=O)C1CCC(C)(C(=O)O)C1(C)C (stereo not given) showed an inhibition of -7.9%.
In the case of Cc1sc(NC(=S)NC(=O)c2cccs2)nc1-c1ccc(CC(C)C)cc1, the inhibition is reported as 14.4%.
O=C(CNCCO)NC12CC3CC(CC(C3)C1)C2 showed an inhibition of -6%.
Cc1cc(C(=O)OCC(=O)NCc2ccco2)c(C)n1-c1ccccc1 showed an inhibition of 42.1%.
Work on Cc1ccc(-c2nn(C(C)(C)C)c3ncnc(N)c23)cc1 yielded an inhibition of 25.5%.
COc1ccc2c(c1OC)C(=O)OC2Nc1nc(-c2ccccc2)cs1 (stereo not given) showed an inhibition of 8.8%.
O=C(N1CCOCC1)N1CCOCC1 showed an inhibition of -8.2%.
CCC(C)n1[nH]c(=O)c2c(C)cc(C)nc21 (stereo not given) was tested, and the inhibition was 10.8%.
Cc1cc(C)cc(N(CC(=O)N2CC=C(c3ccccc3)CC2)S(=O)(=O)c2c(C)noc2C)c1 was tested, and the inhibition was 90.8% (active).
Compound CCOC(=O)n1c(SCC(=O)N(CC)CC)nc2ccccc21 has an inhibition of 30.9%.
For COc1ccc(C2CC(c3ccccc3)Nc3ncnn32)cc1 (stereo not given), the inhibition was 23.9%.
CC(C)CC(=O)N/C(N)=N/c1nc2ccccc2s1 showed an inhibition of 27.6%.
Work on OC(COc1cccc(OCC(O)CN2CCCC2)c1)CN1CCCC1 (stereo not given) yielded an inhibition of 15.5%.
In the case of COc1ccc(S(=O)(=O)N2CCCC2)c(C)c1C, the inhibition is reported as -147%.
For C#CCNc1nc(C(C)C)nc2c1nnn2Cc1ccccc1F, the inhibition was 40.2%.

— PubChem BioAssay AID777 (Sanford-Burnham Center for Chemical Genomics, 2007)
